Screening data: PubChem, National Center for Advancing Translational Sciences (NCATS)
Most compounds without a hit are left out; they make up all but 8% or so of the library.
HT1080 IDH1KD tx: qHTS for induction of synthetic lethality in tumor cells producing 2HG: qHTS for the HT-1080-IDH1KD cell line | 360,000 compounds, 2% hits | AID 686971, 2013 | HT-1080 IDH1 knockdown viability, ATP luminescence, 48 h | Potency, µM (titrated, usually from 46.1 µM), without a hit: top-dose activity, negative = toxicity, actives largely listed as cytotoxic;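 also: 0% = DMSO wells and -100% = cell-free medium wells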
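Luminescent ATP read-out (CellTiter-Glo, 10 min at room temperature) after 48 h compound exposure at 37 °C gave viability of IDH1-knockdown HT-1080 cells. Activity was normalised to DMSO and cell-free wells, then fitted as concentration-response curves.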
MCF10A rereplic: A quantitative high throughput screen for small molecules that induce DNA re-replication in MCF 10a normal breast cells. 350,000 compounds, 2.9% hits. AID 624296, 2012. Potency, µM (doses to about 46.1 µM), inactives show top-dose activity, positive = re-replication, most hits filed as activators. MCF 10A DNA re-replication, Hoechst nuclear intensity, 48 h; also: % of control where 0% means no effect; nearly all actives have a fitted effect of over 50% in size
HT1080NT lethal: qHTS for induction of synthetic lethality in tumor cells producing 2HG: qHTS for the HT-1080-NT fibrosarcoma cell line. HT-1080-NT fibrosarcoma viability, CellTiter-Glo ATP luminescence, 48 h. Potency, µM (top dose mostly 46.1 µM), for the others: at the top dose activity, negative = less viability, usual class: cytotoxic. 360,000 compounds, 1.6% hits. AID 686970, 2013;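 also: NT is the 2HG producing partner of a matched IDH1 knockdown line; 0% = DMSO-treated cells and -100% = media-only wells without cells; nearly all actives have a fitted effect of over 55% in size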
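A 48-hour cytotoxicity screen used HT-1080-NT cells plated 2 hours before compound delivery. ATP-based CellTiter-Glo luminescence measured viability, normalized to DMSO and no-cell controls.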
KB-3-1 cytotox: qHTS assay for MDR1-selective chemotherapeutics: Primary screen using the parental adenocarcinoma cell KB-3-1. 400,000 compounds, 1.4% hits. Potency, µM (titrated, usually from 46.1 µM), actives largely listed as cytotoxic. AID 1347075, 2019. KB-3-1 viability, CellTiter-Glo ATP luminescence, 72 h; also: % is scaled to controls: 0 for no effect and ±100 for the full control effect; nearly all actives have a fitted effect of over 60% in size
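Using CellTiter-Glo luminescence, growth of non-resistant KB-3-1 adenocarcinoma cells is assessed 72 h after pin-tool compound addition at 37 °C. Normalized responses across the concentration series yield fitted curves.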
SW480 rereplic: A quantitative high throughput screen for small molecules that induce DNA re-replication in SW480 colon adenocarcinoma cells; SW480 DNA re-replication, Hoechst DNA content imaging, 48 h; Potency, µM (series often up to 46.1 µM), for inactives: top-dose re-replication activation, hits mostly activators; 340,000 compounds, 1.8% hits; AID 624297, 2012; also: % of control where 0% means no effect; nearly all actives have a fitted effect of over 55% in size
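Quantitative HTS format with DMSO vehicle controls; 48 hr drug incubation at 37 C, then 40 min Hoechst staining and scanning imager measurement at 405 nm excitation.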
KB-V1 MDR tox: qHTS assay for MDR1-selective chemotherapeutics: Primary screen using the drug-selected MDR subline cells KB-V1 | 400,000 compounds, 3.4% hits | KB-V1 MDR cells viability, CellTiter-Glo, 72 h | Potency, µM (highest dose often 46.1 µM), usual class: cytotoxic | AID 1347076, 2019; also: % is scaled to controls: 0 for no effect and ±100 for the full control effect; nearly all actives have a fitted effect of over 60% in size
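Drug-selected KB-V1 cells, grown in DMEM lacking phenol red with 10% FBS, receive compound titrations; after three days at 37 degrees C, surviving cell ATP is quantified by CellTiter-Glo luminescence and responses normalized and curve-fitted.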
Numbers without * were called inactive; i = inactive; u = inconclusive; x = not tested or not shown; ! = not confirmed by another sample; [ ] = another dose, or the depositor's remark. Calls follow the shape of the dose curve; as a rule, active = well fitted curve in the direction sought with a large enough effect; inconclusive = small, poorly fitted or top-dose-only effect, or another doubt; inactive = no such curve, though single readings can be large; an effect the other way counts as inactive or inconclusive. Potency is read from the fitted curve at half-maximal effect.

SMILES	HT1080 IDH1KD tx	MCF10A rereplic	HT1080NT lethal	KB-3-1 cytotox	SW480 rereplic	KB-V1 MDR tox
Cc1c(C(=O)NNC(=O)c2csc(N3CCOCC3)n2)oc2ccccc12	-11.9%	14.6µM*	-18.0%	i	0.9%	i
COc1ccc(C)cc1NC(=O)C(CCSC)NS(=O)(=O)c1ccc2c(c1)oc(=O)n2C (centres undefined)	x	x	x	i	x	u
Cc1nc2c3ccccc3nc(NNC(=O)CCC(=O)N3CCN(c4cccc(Cl)c4)CC3)n2n1	x	x	x	i	x	i
CCOc1ccc(NC(=O)CSc2nc(-c3cccs3)cc(C(F)(F)F)n2)c([N+](=O)[O-])c1	-16.6%	11.6µM*	-22.9%	i	10.6%	i
CN1CCN(/N=C/c2ccc(-c3ccccc3)cc2)CC1	-7.8%	u	-3.4%	i	u	i
CCOC(=O)c1c(C)n(C)c2cc(Br)c(OC)cc12	5.9%	-1.2%[9.22 µM]	6.2%	i	-59.5%	u
Cc1cccc(C)c1NC(=O)CN(Cc1ccc(Br)cc1)S(=O)(=O)c1ccccc1	x	x	x	i	x	i
c1ccc(CN2CCC(=NNc3nc4ccccc4[nH]3)CC2)cc1	u	u	-29.5%	i	23.1µM*	i
COc1ccccc1/C=N/NC(=O)CO	15.9%	6.0%	13.1%	i	-3.5%	i
COc1ccc(N(CC(=O)NCc2ccccc2Cl)S(=O)(=O)c2c(C)nn(C)c2C)cc1	x	x	x	i	x	i
Cc1ccc(CCNC(=O)c2ccc(CS(=O)(=O)Cc3ccccc3F)o2)cc1	-4.7%	27.2%	-6.9%	i	2.0%	5.8µM*!
Cc1ccc(S(=O)(=O)CC(=O)Nc2sc3c(c2C#N)CCCC3)cc1	x	x	x	i	x	i
CCOC(=O)c1[nH]c2c(c1Cc1ccccc1)C(=O)CC(c1ccc(C(C)(C)C)cc1)C2 (centres undefined)	x	x	x	i	x	i
COc1ccc(NC(=O)c2nc[nH]c2C(=O)Nc2ccccc2C)cc1	u	u	u	5.8µM*	18.4µM*	u
CC(/C=N/NC(=O)c1cc(-c2ccc(C)s2)[nH]n1)=C\c1ccccc1	7.31µM*	6.51µM*	5.17µM*	20.6µM*	u	u
COc1ccc(C2=Nn3c(nnc3-c3ccccc3Cl)SC2)cc1OCC1CC1	x	u	x	2.91µM*	16.4µM*	u
CCN(CC)CCNc1ncnc2c1sc1nc(N3CCOCC3)c3c(c12)CCCC3	10.1%	29.1%	2.4%	14.6µM*	16.7%	u
CSc1cccc(NC(=O)C2CCN(S(=O)(=O)c3ccc4[nH]c(=O)ccc4c3)CC2)c1	x	x	x	u	x	i
CCN(CC)C(=O)c1cc(-c2ccc(Cl)cc2)on1	x	x	x	i	x	i
CCOc1ccc(NC(=O)c2sc3nc(N4CCOCC4)c4c(c3c2N)CCCC4)cc1	13.1%	23.1µM*	6.7%	i	2.91µM*	i
CN(C)CCCN(C(=O)c1cccs1)c1nc(-c2ccccc2)cs1	u	u	u	i	u	9.2µM*
Cc1ccccc1OCC(=O)Nc1ccc(OCc2cc(=O)n3ccsc3n2)cc1	x	x	x	i	x	u
COc1ccc(-c2nnc(N3CCOCC3)c3ccccc23)cc1	9.0%	5.2%	14.8%	i	u	i
O=C(c1cccc(N2C(=O)C3C4C=CC(C4)C3C2=O)c1)N1CCN(c2ccc(F)cc2)CC1 (centres undefined)	3.6%	18.8%	0.5%	i	4.8%	i
Cc1ccc(C)c(Cn2nnc3c(=O)[nH]c(C(=O)NCc4ccco4)nc32)c1	-20.9%	36.8%	13.7%	i	19.4%	u
SMILES	HT1080 IDH1KD tx	MCF10A rereplic	HT1080NT lethal	KB-3-1 cytotox	SW480 rereplic	KB-V1 MDR tox
COc1cc(OC)c(N(C)S(=O)(=O)c2cccc(C(=O)NC3=NCCS3)c2)cc1Cl	16.4µM*	5.4%	u	u	u	u
Fc1ccc(/C=N/Nc2nnnn2-c2ccccc2)cc1	-29.3%	29.8%	u	i	-31.5%	i
Cc1ccc(C)c(OCC(=O)O/N=C(\N)c2cccnc2)c1	1.4%	19.5%	-2.0%	i	0.6%	i
COc1ccc2nc(C)cc(SCC(=O)N/N=C/c3ccc(O)cc3O)c2c1	u	6.51µM*	u	i	u	i
COc1ccc(CN2CCc3cc(OC)c(OC)cc3C2)cc1O	-10.4%	u	0.9%	u	5.0%	16.4µM*
COc1cc(C=CC(=O)c2cc(OC)c(OC)c(OC)c2)cc(OC)c1OC	23.1µM*	13µM*	u	6.51µM*	u	u
O=C(CCn1nc(-c2ccc(Cl)cc2)c2ccccc2c1=O)Nc1ccc(OC(F)(F)F)cc1	x	x	x	i	x	i
Cc1ccccc1NC(=O)C1CCN(C(=O)c2cnn(-c3ccccc3)c2-n2cccc2)CC1	x	x	x	i	x	i
COc1ccc(/C=N\NC(=O)c2ccccc2F)cc1COc1ccc(F)cc1	-14.0%	5.6%	-17.0%	i	3.1%	i
CN(C)CCCn1c(SCC(=O)N2c3ccccc3Sc3ccccc32)nc2ccccc2c1=O	u	u	18.4µM*	u	u	u
O=C(CCN1C(=O)S/C(=C\c2ccccc2)C1=O)N1CCCCC1	-0.9%	13.8%	-0.3%	i	2.7%	i
COc1ccc(NC(=O)CSc2nc(C)c3c(c2C#N)CCCC3)cc1	10.2%	11.9%	3.3%	i	11.8%	4.61µM*
Cc1nn(-c2ccccc2)c(C)c1-c1cc(C(=O)N/N=C/c2ccc(O)cc2)[nH]n1	u	18.4µM*	u	u	22.5%	i
CCC(c1nnnn1-c1ccc2c(c1)OCCO2)N1CCN(c2ccccc2OC)CC1 (centres undefined)	u	x	-5.5%	u	x	7.31µM*
CCc1nc(SCc2nc3ccccc3[nH]2)c2oc3ccccc3c2n1	u	u	u	i	24.9%	3.26µM*
CCc1c(C)nc2ncnn2c1Nc1ccc(C)cc1	7.5%	10.5%	13.0%	i	-6.5%	i
COCCCNC(=O)c1c(N)n(/N=C/c2ccccn2)c2nc3ccccc3nc12	14.7%	u	0.7%	i	u	5.17µM*
CNC(=O)CSc1nc(N)c2c3c(sc2n1)CCC3	-23.1%	u	11.5%	i	-13.7%	20.6µM*
O=S1(=O)N=C(Oc2ccc(C(F)(F)F)cc2)c2ccccc21	x	x	x	u	x	i
NC(COCc1ccccc1)c1csc(Nc2nccc(C(F)(F)F)n2)n1 (centres undefined)	-4.2%	x	-7.3%	i	x	u
